In the library only some 5.4% were active in any assay of this set; here they are far more common.
p53 reactivation: qHTS assay for re-activators of p53 using a Luc reporter | AID 504706, 2011 | Potency, µM (series often up to 92.2 µM), usual class: activators | H1299 p53-A138V BP100-luciferase reporter, luminescence, 24 h | hit rate 0.063% among 320,000; further: nearly all actives have a fitted effect of over 45% in size
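H1299 (p53-null), stable ts p53-A138V + BP100-Luc; 1000 cells/well, Opti-MEM/10% FBS; cpd 4 pt, 1:5; 24 h, 37 deg C, 5% CO2; detection reagent 10 min RT; luminescence.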
RORgamma inh: qHTS for inhibitors of ROR gamma transcriptional activity | AID 2551, 2010 | Drosophila S2 Gal4-RORgamma UAS-luciferase reporter, 20 h | hit rate 5.4% among 310,000 | Potency, µM (series often up to 53.6 µM), hits mostly inhibitors | Nuclear receptor ROR-gamma (Mus musculus), P51450; further: nearly all actives have a fitted effect of over 60% in size
Target sequence (P51450 whole entry, looked up, the tested form may be a part): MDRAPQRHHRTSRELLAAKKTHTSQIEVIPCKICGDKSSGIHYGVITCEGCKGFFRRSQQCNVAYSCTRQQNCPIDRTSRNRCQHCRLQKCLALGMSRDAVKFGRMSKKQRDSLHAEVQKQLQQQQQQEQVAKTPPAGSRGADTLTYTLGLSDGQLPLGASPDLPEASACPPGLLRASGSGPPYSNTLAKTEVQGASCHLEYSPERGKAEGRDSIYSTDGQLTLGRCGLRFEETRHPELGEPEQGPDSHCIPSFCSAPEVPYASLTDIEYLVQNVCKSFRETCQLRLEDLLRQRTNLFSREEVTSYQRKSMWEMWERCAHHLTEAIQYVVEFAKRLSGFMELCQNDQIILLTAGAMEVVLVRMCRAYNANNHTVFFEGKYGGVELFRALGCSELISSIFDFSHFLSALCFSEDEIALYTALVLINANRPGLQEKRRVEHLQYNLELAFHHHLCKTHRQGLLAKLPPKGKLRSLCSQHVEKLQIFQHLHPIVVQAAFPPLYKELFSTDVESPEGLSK
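In this cell-based reporter format, copper sulfate (700 uM final) drives Gal4–ROR gamma fusion expression from a metallothionein promoter in Drosophila Schneider cells; compounds preincubated 1 hr, reporter read after 20 hr at ambient temperature.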
Six1-Eya2 inh: qHTS Assay for Inhibitors of the Six1/Eya2 Interaction; Homeobox protein SIX1 (Homo sapiens) + Protein phosphatase EYA2 (Homo sapiens), …; AlphaScreen GST-Six1/His-Eya2 binding, biochemical; hits give low values; activity change, % (no concentration beside the values); hit rate 0.56% among 360,000; AID 651725, 2012; in the data active means activity change below about -65%; inconclusive means mostly about -30% to -63%
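AlphaScreen luminescence read after one hour at 37 °C in darkness. Pin-transferred compounds met GST-Six1 and His-Eya2 protein (5X stock 250 nM/500 nM) plus glutathione donor and Ni-chelate acceptor beads (5X, 50 ug/mL).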
CtBP-E1A blk: qHTS Assay for Inhibitors of the CtBP/E1A Interaction. CtBP / adenovirus E1A interaction (AlphaScreen). AlphaScreen GST-E1A/His-CtBP binding, 1536-well; hits give low values. activity change, % (concentration not given with the values). hit rate 0.49% among 340,000; in the data active means activity change below about -65%; inconclusive means mostly about -30% to -63%
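Homogeneous bead-based format: GST-tagged E1A captured on glutathione donor beads, His-tagged CtBP on nickel acceptor beads; compounds precede bead addition by 2 h at 37 °C.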
Gal4-VP16 FLuc: VP16 counterscreen qHTS for inhibitors of ROR gamma transcriptional activity; Drosophila S2 Gal4-VP16 UAS-luciferase, luminescence, 20 h; Potency, µM (doses to about 53.6 µM), actives largely listed as inhibitors; hit rate 3.5% among 310,000; AID 2546, 2010;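 further: Gal4-VP16 expression switched on by copper sulfate through the metallothionein promoter; nearly all actives have a fitted effect of over 50% in size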
Hits are given with their value; n = inactive; u = inconclusive; x = not tested or not shown; [ ] = remark or other dose. Unless noted, the call rests on the fitted dose curve; in most records, active means well fitted curve in the direction sought with a large enough effect; inconclusive means small, poorly fitted or top-dose-only effect, or another doubt; inactive means no such curve, though single readings can be large; an effect the other way counts as inactive or inconclusive.

SMILES | p53 reactivation | RORgamma inh | Six1-Eya2 inh | CtBP-E1A blk | Gal4-VP16 FLuc
Cc1cccc(C(=O)Nc2nnc(-c3ccco3)o2)c1 | n | 0.501µM | u | u | 0.631µM
S=C1NCN(C2CCCCC2)CN1Cc1ccccc1 | n | 1.8µM | n | n | 3.5µM
COc1ccc(Nc2cc(C)nc(N3CCOCC3)n2)cc1 | n | n | n | n | n
COc1ccccc1CN(C)C[C@@H]1OCc2cnnn2CCCC(=O)N([C@@H](C)CO)C[C@H]1C | x | x | n | n | x
CCCCOc1ccc(-c2n[nH]c(=S)n2Cc2ccccc2)cc1 | n | 1.6µM | n | n | u
Cc1ccccc1NC(=S)NC1CCN(Cc2ccccc2)CC1 | n | 18µM | n | n | u
COc1ccc(CNc2ncnc3sccc23)cc1OC | n | u | n | n | 11µM
C/C(=N\N=C(c1ccccc1)c1ccccc1)c1ccco1 | n | n | n | n | n
C=CCN1C(=O)/C(=C2/Sc3ccccc3N2CC)SC1=S | n | n | n | n | n
CSc1ccccc1C(=O)NC1CCCCC1 | n | n | n | n | n
Cc1ccc(C(=O)O)cc1-c1ccc(/C=C2/NC(=O)N(c3ccccc3)C2=O)o1 | n | u | -73.9 | n | n
O=C(CSc1ccc(-c2ccccn2)nn1)c1ccccc1 | u | u | -86 | -88 | n
O=C1/C(=C/c2c[nH]c3ccccc23)CCC/C1=C\c1c[nH]c2ccccc12 | n | 11µM | n | n | u
COCCn1c(=O)c(-c2cccc(C#N)c2)nc2cnc(Oc3cccc(Cl)c3)nc21 | x | n | x | x | n
CCOC(=O)c1ccccc1NC(=O)/C=C/C(=O)O | n | n | n | n | n
COc1ccccc1-c1cc(C(F)(F)F)nc(S(=O)(=O)CCCC(=O)Nc2cc(C)on2)n1 | n | 11.2µM | n | n | 7.94µM
COc1ccc(NC(=S)N/N=C/c2cccn2Cc2ccccc2F)cc1 | n | 0.28µM | n | n | 1.4µM
N#CC(C#N)=C(Nc1ccc(F)cc1)SCc1cccc(Br)c1 | n | u | n | n | 7.9µM
Cc1ccc(CN2CCN(Cc3cccc4c3OCO4)CC2CCO)cc1 (configuration not stated) | n | n | n | n | n
O=C(Nc1nnc(-c2ccco2)o1)c1ccc(Cl)cc1 | n | 0.355µM | n | n | 0.631µM
CCCOc1ccc(-c2nnc(-c3cccs3)o2)cc1 | x | 5µM | n | n | u
CC(C(=O)NCCSCc1cccc(Cl)c1)N(c1ccccc1)S(C)(=O)=O (configuration not stated) | n | n | n | n | n
NS(=O)(=O)c1ccc(CNC(=O)Cc2c(F)cccc2Cl)cc1 | n | n | n | n | n
O=S(=O)(Nc1ncccn1)c1ccc(NC(=S)N2CCN(Cc3ccc(F)cc3Cl)CC2)cc1 | n | n | n | n | n
COc1ccc(NC(=O)CN2CCN(S(=O)(=O)N3CCCCCC3)CC2)cc1 | n | n | n | n | n
SMILES | p53 reactivation | RORgamma inh | Six1-Eya2 inh | CtBP-E1A blk | Gal4-VP16 FLuc
O=C(COC(=O)/C=C/c1ccccc1)NC1CCCC1 | n | x | n | x | x
Cc1cccc(N2CCN(C(=O)CCCOc3ccccc3)CC2)c1C | u | n | n | n | n
C[C@@H]1CC=C[C@H]2[C@H]1C(=O)N(Cc1ccccc1)[C@H]2c1ccc2ccccc2c1Br | n | u | n | n | u
CN1OC[C@@H]2CN(C(=S)NCCc3ccccc3)[C@H](c3ccc(-n4ccnc4)cc3)C[C@@H]21 | x | x | n | n | x
CCOC(=O)c1ncccc1NC(=O)CC(=O)Nc1cccnc1C(=O)OCC | x | x | -95 | x | x
CCCOc1ccccc1OCC(=O)Nc1cc(Cl)ccc1-n1cncn1 | n | x | n | n | x
Cc1ccc(CNCc2cc3c(C(C)(C)C)nn(-c4ccccc4)c3[nH]c2=O)cc1 | n | u | n | n | 13µM
COc1ccc(C(=O)C[n+]2cc(-c3ccc(OC)cc3)n3c2CCCC3)cc1 | n | n | n | n | n
COc1ccc(CCNc2nc(-c3ccncc3)cs2)cc1OC | n | n | n | n | n
O=C(CCCOc1ccccc1)Nc1nc2ccccc2[nH]1 | n | 7.08µM | n | n | n
CCCC(C(=O)NC1=NCCS1)c1ccccc1 (configuration not stated) | n | 11µM | n | n | u
CCOc1ccc(NC(=O)CCC(=O)NNC(=O)Nc2ccc(Cl)cc2)cc1 | n | n | n | x | n
O=C(O)c1csc(N/N=C/c2ccc(Br)cc2)n1 | n | 2.51µM | n | n | 5.01µM
Cc1ccc(F)c(C2C3C=CCCC3(C)C(=O)N2Cc2ccccc2)c1 (configuration not stated) | x | u | x | x | 31.6µM
COc1ccc(NC(=O)CN(c2ccc(C)cc2)S(=O)(=O)c2c(C)nn(C)c2C)cc1OC | n | 16µM | n | n | u
Cc1ccc([C@@H]2CC(=O)[C@@H]3CN(S(=O)(=O)c4ccc(C)cc4)[C@H](c4ccccc4F)C[C@@H]3N2S(=O)(=O)c2ccc(C)cc2)cc1 | x | x | n | n | x
CC(C)Cn1c(/C=C/c2ccccc2)nc2ccccc21 | u | 11µM | n | n | 11µM
CC(=O)N1CCN(CC(=O)Nc2cc(S(=O)(=O)N3CCOCC3)ccc2C)CC1 | n | n | n | n | n
Cc1ccc(NC(=O)CSc2nnc(-c3ccccc3C)o2)cc1C | n | 14µM | n | n | u
Cc1c(CCO)c(=O)[nH]n1C(=O)c1ccc(F)cc1 | n | 10µM | n | n | 11.2µM
CCOCCCN1CN(S(=O)(=O)c2ccc(Cl)cc2)c2nc3ccccc3nc21 | n | n | n | n | n
O=C(COC(=O)c1cnc(Cl)c(Cl)c1)Nc1ccc(S(=O)(=O)N2CCCC2)cc1 | n | n | -77 | u | n
S=c1[nH]nc(COc2ccccc2)n1/N=C/c1ccccc1Br | n | 8.9µM | n | n | u
COc1ccc2[nH]cc(CCNc3cc(-c4c(C)noc4C)ncn3)c2c1 | x | n | x | x | n
O=C1[C@@H]2[C@H]3C(=CC[C@@H]2C(=O)N1Cc1ccccc1)C1(OCCCO1)[C@H]1O[C@@H]1[C@H]3O | x | n[10 µM] | x | x | n[10 µM]
SMILES | p53 reactivation | RORgamma inh | Six1-Eya2 inh | CtBP-E1A blk | Gal4-VP16 FLuc
Cc1cc(C)n(CC(=O)O)n1 | n | n | n | n | n
O=C(Cc1ccccc1)NCCc1cccc(Cl)c1 | n | u | n | n | n
Cc1ccc(C)n1-c1sc2c(c1C(=O)O)CCCC2 | u | n | n | n | u
CCNC(=S)N/N=C/c1cc(C)n(-c2ccc(Cl)cc2)c1C | n | 1.4µM | n | n | 5µM
O=C(O)c1cccc(NC2=C(Cl)C(=O)c3ccccc3C2=O)c1 | n | 11µM | n | n | u
Cc1ccc(-c2csc(N3C(=N)SCC3=O)n2)cc1 | u | n | n | n | n

High-throughput results (PubChem BioAssay)
